Calls of active or inactive are those of the source.

Sequence of Luciferin 4-monooxygenase (Photinus pyralis) (P08659 whole entry, looked up): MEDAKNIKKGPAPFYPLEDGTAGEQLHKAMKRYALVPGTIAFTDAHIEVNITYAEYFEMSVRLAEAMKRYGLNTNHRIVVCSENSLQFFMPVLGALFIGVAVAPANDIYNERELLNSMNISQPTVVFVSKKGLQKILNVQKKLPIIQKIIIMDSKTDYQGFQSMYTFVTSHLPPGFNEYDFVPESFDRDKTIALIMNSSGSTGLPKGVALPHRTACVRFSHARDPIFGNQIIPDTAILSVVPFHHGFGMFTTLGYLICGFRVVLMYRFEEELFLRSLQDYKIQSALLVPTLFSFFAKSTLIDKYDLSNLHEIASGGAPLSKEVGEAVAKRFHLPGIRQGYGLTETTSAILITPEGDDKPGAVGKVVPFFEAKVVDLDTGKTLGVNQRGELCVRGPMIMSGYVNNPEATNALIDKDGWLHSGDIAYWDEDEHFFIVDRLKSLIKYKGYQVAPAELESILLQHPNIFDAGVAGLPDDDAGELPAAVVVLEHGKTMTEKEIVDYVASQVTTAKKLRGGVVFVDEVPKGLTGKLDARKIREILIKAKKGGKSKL

One assay has as its system wheat germ agglutinin (Triticum aestivum), Alexa647-labelled. Nature of the assay: wheat germ agglutinin binders on compound microarrays, profiling panel, artefact control for SMM control-protein annotation, biochemical, small-molecule microarray, 635/667 nm fluorescence (AID 1140).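 Also: score merges 667 nm feature emission with signal to noise over triplicate slides.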 Particulars: WGA-A647 binding, 635 nm fluorescence, higher = more signal.
With `C=C(C(=O)CC[C@@H](OC(=O)c1cccnc1)c1ccc(CO)o1)C(C)C`, the composite z-score was found to be 0.187.
Same read-out and setting: then `O=C1O[C@H](c2ccccc2)[C@H](c2ccccc2)N2[C@H]1[C@@H](C(=O)Nc1nc3ccccc3s1)[C@]1(C(=O)Nc3ccc(C#CC4=CCCCC4)cc31)[C@H]2c1ccc(OCCO)cc1`, with 0.916.
In turn, `COCCOC(=O)N1C(=O)[C@@]2(c3cc(C#Cc4ccc(OC)cc4)ccc31)[C@H](C(N)=O)[C@H]1C(=O)O[C@H](c3ccccc3)[C@H](c3ccccc3)N1[C@@H]2c1ccc(O)cc1` had a composite z-score of 0.17.
The compound `CN1C(=O)C2C(C1=O)C1C=C(c3ccc(CO)cc3)C2C(C2CC2)N1Cc1sc2ccccc2c1Cl` (stereo not drawn) came in with a composite z-score of 1.25.
As to `CC1CC/C=C\[C@H]2OC34C=CCN(Cn5nnc6ccccc65)C(=O)[C@H]3N(CCCO)C(=O)[C@@H]4C2C(=O)O1` (stereo partly drawn), the composite z-score is -1.09.
On to `O=P(NCC1(CC2(c3ccccc3)CO2)CC1)(c1ccccc1)c1ccccc1` (stereo not drawn), for which the composite z-score was -0.0073.
With `CCOC(=O)C1=CC[C@@H](c2ccccc2)N(S(=O)(=O)c2ccc(C)cc2)[C@H]1c1ccc(C#N)cc1`, the composite z-score is 1.23.
`COc1cc(NN2C(C(O)c3ccccc3)C=CC3C(=O)N(c4ccccc4)C(=O)C32)cc(OC)c1OC` (stereo not drawn) gave a composite z-score of 1.39.
On the same count and under the same terms, then `Cn1c2c(c3ccccc31)C(=O)C1NC2C=CC1(C)C(=O)OCc1ccccc1` (stereo not drawn), with 0.757; and `Cc1ccc(S[C@]2(C(=O)NCCN3CCOCC3)CC(=O)N(C3CCCCC3)[C@@H]2c2ccc(CO)cc2)cc1`, with 0.211; and `COCCOC(=O)N1C(=O)[C@@]2(c3cc(C#CC4=CCCCC4)ccc31)[C@H](c1ccc(OCCO)cc1)N1[C@H](c3ccccc3)[C@H](c3ccccc3)OC(=O)[C@H]1[C@@H]2C(=O)Nc1nc2ccccc2s1`, with 0.53.

Another assay has as its target Luciferin 4-monooxygenase (Photinus pyralis) (UniProt P08659). Briefly: firefly luciferase enzyme inhibitors, primary screen, biochemical, luminescence, purified enzyme, 2006 set (AID 1141).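 Also: cell-free assay with purified firefly luciferase at 100 ng per well in PBS; test concentration not given here.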 Particulars: SteadyGlo luminescence, 30 min, higher = more signal, called active from +8 up or from −8 down.
Consider `C[N+](C)(C)CCCCNC(=O)[C@H]1C[C@H]2C(=O)N3CCC[C@H]3C(=O)N2[C@H]1c1ccc(O)cc1`, for which the z-score was -0.679 (inactive).
On to `O=S(=O)(NCCCO)c1ccc(Br)cc1`, for which the z-score was -0.0622 (inactive).
As for `Cc1ccc(S(=O)(=O)N2CC(C(=O)O)=CCC2c2ccccc2)cc1` (stereo not drawn), the z-score was 1.52 (inactive).
For `C=CCOC(=O)[C@H]1[C@@H]2C(=O)O[C@@H](c3ccccc3)[C@@H](c3ccccc3)N2[C@@H](c2ccc(OCCOC(=O)[C@@H]3C[C@@H]4C(=O)NCC(=O)N4[C@@H]3c3ccc(O)cc3)cc2)[C@]12C(=O)Nc1ccc(I)cc12`, the z-score was -0.978 (inactive).
Regarding `CC(=O)NCCCC[C@@H]1NC(=O)[C@@H]2C[C@H](C(=O)NCCCCCC[N+](C)(C)C)[C@H](c3cccc(OCCO)c3)N2C1=O`, the z-score is 0.364 (inactive).
As for `C/C=C/[C@H](CCn1cc([C@H](O)c2ccccc2)nn1)[Si](C)(C)c1ccc(OC)cc1`, the z-score is 0.173 (inactive).
Turning to `CCCNC(=O)[C@@]1(C)c2ccccc2C(=O)N(Cc2cc(C(F)(F)F)cc(C(F)(F)F)c2)[C@H]1c1ccc(CO)cc1`, the z-score is 0.517 (inactive).
As for `C=C(CCCC)/C(=C/C[C@H](OC(C)=O)c1ccc(CO)o1)c1cc(C(=O)OC)ccc1OC`, the z-score was -1.45 (inactive).
Still for that read-out and setting: then `C=CCCN(CC#C[C@H]1Oc2ccccc2S(=O)(=O)N2CCC[C@@H]12)S(=O)(=O)c1ccc(C)cc1`, with -0.291 (inactive); and `CN1C(=O)C2C=CC(C(O)C(c3ccccc3)c3ccccc3)N(Nc3ccccc3)C2C1=O` (stereo not drawn), with -0.0128 (inactive); and `O=C1OCCC/C=C\[C@H]2OC34C=CCN(CCN5CCOCC5)C(=O)[C@H]3N(CCO)C(=O)[C@@H]4C12` (stereo partly drawn), with 0.634 (inactive).
Take `COCCOC(=O)N1C(=O)[C@@]2(c3cc(C#CC4(O)CCCCCC4)ccc31)[C@H](c1ccc(O)cc1)N1[C@H](c3ccccc3)[C@H](c3ccccc3)OC(=O)[C@H]1[C@@H]2C(=O)N1CCc2cc(OC)c(OC)cc2C1`: the z-score was 0.503 (inactive).
Turning to `COCCn1c(C(=O)N2CCCC2)cc2c1C[C@H]1CN(C(=O)c3ccccc3)[C@@](Cc3ccc(OC)cc3)(C(=O)OC)[C@@H]21`, the z-score is 0.438 (inactive).
Consider `Cc1cc(C)c(C(O)C2C=CC3C(=O)NC(=O)C3N2Nc2ccccn2)c(C)c1` (stereo not drawn), for which the z-score is -1.56 (inactive).
For `CC(c1ccccc1)C(O)C1C=CC2C(=O)N(Cc3ccccc3)C(=O)C2N1n1cnnc1` (stereo not drawn), the z-score is 1.52 (inactive).
On to `O=C(NCC(O)CO)[C@@]1(Cc2ccccc2)N=C(c2ccc(OCCCO)cc2)O[C@H]1c1ccccc1` (stereo partly drawn), for which the z-score was -1.6 (inactive).
On to `CC(c1ccccc1)C(O)C1C=CC2C(=O)N(c3ccccc3)C(=O)C2N1Nc1ccccc1F` (stereo not drawn), for which the z-score was 1.94 (inactive).

(Values after PubChem BioAssay.)
